From PubChem BioAssay (NCI)
About 83,000 compounds went through this panel and 20% of them were active in at least one assay; those are over-represented in the sample as a whole.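 How to read the values: 0–100, growth inhibition (40 = 60% inhibited); 0, no net growth; -100 to 0, cell death (-40 = 40% of starting cells died; -100 = all dead).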 Values without a mark were called inactive. Calls of active or inactive are those of the source. How the source made its calls: active means growth percent below 10; inactive means the rest.

Assays:
Assay in all cases: NCI-60 one-dose screen, 48 h (100 = growth as untreated, 0 = no growth, -100 = all killed)
Settings in all cases: 10 µM unless noted
HCT-15 colon = system: HCT-15 colon
HT29 colon = system: HT29 colon
SNB-75 CNS = system: SNB-75 CNS
SNB-19 CNS = system: SNB-19 CNS
U251 CNS = system: U251 CNS
PC-3 prostate = system: PC-3 prostate
SK-MEL-5 melanoma = system: SK-MEL-5 melanoma
UACC-62 melanoma = system: UACC-62 melanoma
LOX IMVI melanoma = system: LOX IMVI melanoma
SK-MEL-28 melanoma = system: SK-MEL-28 melanoma
SK-MEL-2 melanoma = system: SK-MEL-2 melanoma
EKVX NSCLC = system: EKVX NSCLC
SN12C renal = system: SN12C renal
TK-10 renal = system: TK-10 renal
ACHN renal = system: ACHN renal
CAKI-1 renal = system: CAKI-1 renal
A498 renal = system: A498 renal
CCRF-CEM leukemia = system: CCRF-CEM leukemia
MOLT-4 leukemia = system: MOLT-4 leukemia
UO-31 renal = system: UO-31 renal

Row | Structure (SMILES) | growth (HCT-15 colon) | growth (HT29 colon) | growth (SNB-75 CNS) | growth (SNB-19 CNS) | growth (U251 CNS) | growth (PC-3 prostate) | growth (SK-MEL-5 melanoma) | growth (UACC-62 melanoma) | growth (LOX IMVI melanoma) | growth (SK-MEL-28 melanoma) | growth (SK-MEL-2 melanoma) | growth (EKVX NSCLC) | growth (SN12C renal) | growth (TK-10 renal) | growth (ACHN renal) | growth (CAKI-1 renal) | growth (A498 renal) | growth (CCRF-CEM leukemia) | growth (MOLT-4 leukemia) | growth (UO-31 renal)
1 | CCN(CC)CCSc1ncnc2c1cnn2-c1ccc(S(N)(=O)=O)cc1 | 89% | 85.7% | 108% | 107% | 92.9% | 85.7% | 79.1% | 92.7% | 87% | 92.8% | 96.5% | 86.8% | 89.5% | 103% | 92.2% | 7.74% (active) | 92% | 88.4% | 85.6% | –
2 | CC(=O)N1N=C(c2ccc(Nc3ccnc4cc(Cl)ccc34)cc2)CC1c1ccc(Cl)cc1 (stereo not drawn) | 30.1% | 25.9% | 59.6% | 65.6% | 57.9% | 37.8% | -50.1% (active) | 44.2% | 33.6% | 45.9% | 54.1% | 36.4% | 61.9% | – | 34.1% | 44.7% | 43.9% | – | 34.2% | –
3 | CC(C)Cn1cnc2c(NCn3nc(-c4cc(Cl)cc(Cl)c4Cl)n(/N=C/c4ccc(Cl)cc4)c3=S)nc3ccccc3c21 | 91.1% | 91.1% | 90.5% | 108% | 86.6% | 83.6% | 57.2% | 72% | 74.4% | 112% | 81.8% | 70.6% | 85% | 90.4% | 81.6% | 63.9% | 96.8% | – | 82.2% | –
4 | Cc1cnc2nc(-c3ccc(N(C)C)cc3)cn2c1 | 107% | 112% | 133% | 107% | 110% | 121% | 99.4% | 96% | 106% | 123% | 101% | 91.7% | 103% | 97.6% | 112% | 108% | 107% | 83.3% | 91.9% | –
5 | CCc1nn2c(-c3ccc(Cl)cc3C)c(-c3cc(OC)c(OC)c(OC)c3)nc2s1 | 69.8% | 66.8% | 3.79% (active) | 56.8% | 89.7% | 64.1% | 70.3% | 60% | 77.1% | 80.8% | 69.6% | – | 80.2% | 77.2% | 76.7% | 55.2% | 74.5% | 85.1% | 71% | 47.1%
6 | O=C(CSc1ncc(-c2ccccc2)n1-c1ccccc1)Nc1ccc(-c2nc3ccccc3s2)cc1 | 69% | 38.1% | 103% | 90.4% | 24.7% | 80% | 75.7% | 87.3% | 63.5% | 80% | 80.6% | 103% | 71.2% | 44.2% | 102% | 87.4% | 107% | 83.8% | 66.6% | –
7 | NS(=O)(=O)c1ccc(N2CC(c3nc4ccccc4[nH]3)CC2=O)cc1 (stereo not drawn) | 107% | 97.8% | 67.9% | 101% | 99.7% | 90.8% | 99.8% | 97.4% | 94.2% | 103% | 102% | – | 97.3% | 128% | 91.9% | 97.3% | 110% | 98.3% | 96.3% | 76.6%
8 | Nc1ncnc2c1CN(Cc1ccccc1)CC2 | 107% | 104% | 89% | 104% | 101% | 93.9% | 109% | 107% | 91.4% | 109% | 103% | 110% | – | 108% | 103% | 102% | 120% | 95.5% | 102% | 76.2%
9 | COc1cc(/C=C/C(=O)CC(=O)/C=C/c2ccc(OC(=O)C3C4CC5CC(C4)CC3C5)c(OC)c2)ccc1OC(=O)C1C2CC3CC(C2)CC1C3 (stereo not drawn) | 135% | 105% | 107% | 106% | 111% | 82.8% | 110% | 114% | 108% | 131% | 93.1% | 109% | 108% | 96.9% | 144% | 99.6% | 109% | 89.8% | 103% | –
10 | C[C@H]1O[C@@H](O[C@H]2[C@@H](O)C[C@H](O[C@H]3[C@@H](O)C[C@H](O[C@H]4CC[C@]5(C)C6C[C@@H](O)[C@]7(C)[C@@H](C8=CC(=O)OC8)CC[C@]7(O)C6CC[C@@H]5C4)O[C@@H]3C)O[C@@H]2C)C[C@H](O)[C@@H]1O (stereo partly drawn) | -94.9% (active) | -84.5% (active) | -75.6% (active) | -100% (active) | -100% (active) | -21.3% (active) | -100% (active) | -98.8% (active) | -98.1% (active) | -56.3% (active) | -72.8% (active) | -100% (active) | -61.7% (active) | – | -75.8% (active) | -100% (active) | -33% (active) | -56.6% (active) | -33.7% (active) | –
11 | O=C1N=C(N2CCOCC2)S/C1=C\c1cn(-c2ccccc2)nc1-c1ccccc1 | 89.4% | 80.5% | -30.2% (active) | 72.1% | 66.1% | 90.4% | 66.4% | 77.8% | 76% | 72% | 81.7% | 90% | 92.4% | 57.1% | 58.9% | 93.9% | 48% | 92.4% | 116% | –
12 | O=C1C(=O)/C(=C/c2ccccc2)CCCCCC/C1=C/c1ccccc1 | 32.2% | -25.6% (active) | 68% | 67.9% | 11% | 55.4% | 88.2% | 79.6% | -73.5% (active) | 94.9% | 105% | – | 79.8% | 115% | 88.5% | 82.1% | 78.6% | 4.29% (active) | 10.2% | 30.9%
13 | COc1cc(/C=C/C(=O)c2c(C)n([O-])c3ccccc3[n+]2=O)cc(OC)c1OC | 30% | 65.4% | 81% | 50.8% | 47.7% | 25.5% | 21.3% | 54.7% | 50.9% | 79% | 36.8% | 35.5% | 54.6% | 87.9% | 76.6% | 26.3% | 69.7% | -51.2% (active) | -64.5% (active) | –
14 | COc1ccc(-n2cnc3cc(C(=O)N4CCCCC4)ccc32)cc1 | 104% | 102% | 86.6% | 94.3% | 96.6% | 94.6% | 102% | 101% | 97.9% | 99.1% | 111% | – | 95% | 110% | 97.9% | 98.5% | 96.3% | 98% | 98% | 97.4%
15 | O=CN1N=C(c2ccc(Nc3ccnc4cc(Cl)ccc34)cc2)CC1c1ccc(Cl)cc1 (stereo not drawn) | 16.4% | 5.55% (active) | 4.26% (active) | 44.5% | 27.6% | 32.3% | -27.4% (active) | 28.7% | 32% | 39.2% | 52.1% | 40.5% | 36.1% | – | 27.9% | 39.4% | 34.6% | 6.48% (active) | 7.23% (active) | –
16 | CCOc1cc(/C=C/C(=O)C(C(=O)/C=C/c2ccc(OC(=O)CNc3nc4ccccc4[nH]3)c(OCC)c2)C(=O)CNc2nc3ccccc3[nH]2)ccc1OC(=O)CNc1nc2ccccc2[nH]1 | -41% (active) | -100% (active) | -18.1% (active) | 25.1% | -61.5% (active) | 3.12% (active) | -86.6% (active) | -61.4% (active) | -98.5% (active) | -29.6% (active) | 13.2% | -3.49% (active) | -22.9% (active) | 31.8% | -45.6% (active) | -12.2% (active) | -9.48% (active) | – | -27.5% (active) | –
